Experimental data from PubChem BioAssay (NCI).
About 83,000 compounds went through this panel and 20% of them were active in at least one assay; those are over-represented in the sample as a whole.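 Single-concentration screen, 48 h exposure, 96-well plates. Endpoint: percent growth. Below 10 = active.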 Calls of active or inactive are those of the source.

Assays:
Experiment in all cases: NCI-60 one-dose screen, 48 h (100 = growth as untreated, 0 = no growth, -100 = all killed)
Conditions in all cases: 10 µM
RPMI-8226 leukemia = test system: RPMI-8226 leukemia
OVCAR-8 ovarian = test system: OVCAR-8 ovarian
OVCAR-5 ovarian = test system: OVCAR-5 ovarian
OVCAR-4 ovarian = test system: OVCAR-4 ovarian
SK-OV-3 ovarian = test system: SK-OV-3 ovarian
IGROV1 ovarian = test system: IGROV1 ovarian
OVCAR-3 ovarian = test system: OVCAR-3 ovarian
HS 578T breast = test system: HS 578T breast
NCI/ADR-RES ovarian = test system: NCI/ADR-RES ovarian
T-47D breast = test system: T-47D breast
BT-549 breast = test system: BT-549 breast
MDA-MB-435 melanoma = test system: MDA-MB-435 melanoma
SW-620 colon = test system: SW-620 colon
MCF7 breast = test system: MCF7 breast
HCT-116 colon = test system: HCT-116 colon
HCC-2998 colon = test system: HCC-2998 colon
KM12 colon = test system: KM12 colon

Measured: growth

O=S(=O)(NCCCNc1nccc(-c2c(-c3ccc(F)cc3)nc3sccn23)n1)c1ccc2ccccc2c1
active: HCC-2998 colon 7.22%
inactive: RPMI-8226 leukemia 35.9% | OVCAR-8 ovarian 29.7% | OVCAR-5 ovarian 78.7% | OVCAR-4 ovarian 56.8% | SK-OV-3 ovarian 65.2% | IGROV1 ovarian 22.8% | OVCAR-3 ovarian 75.3% | HS 578T breast 71.1% | NCI/ADR-RES ovarian 42.5% | T-47D breast 17.4% | BT-549 breast 46.1% | MDA-MB-435 melanoma 25.7% | SW-620 colon 51.9% | MCF7 breast 30.3% | HCT-116 colon 37.2% | KM12 colon 19.9%

CCN(CC)CCOc1nc2cc(OC)c(OC)cc2c2c1-c1ccc(OC)cc1C2=O
inactive: RPMI-8226 leukemia 49.2% | OVCAR-8 ovarian 52.9% | OVCAR-5 ovarian 111% | OVCAR-4 ovarian 61.5% | SK-OV-3 ovarian 77.3% | IGROV1 ovarian 60.4% | OVCAR-3 ovarian 80% | HS 578T breast 89.6% | NCI/ADR-RES ovarian 64.4% | T-47D breast 107% | BT-549 breast 81.3% | MDA-MB-435 melanoma 86.2% | SW-620 colon 45.4% | MCF7 breast 35% | HCT-116 colon 47.4% | HCC-2998 colon 82.6% | KM12 colon 64.7%

c1ccc(CSc2nnc3c4c5c(sc4nc(-c4cccnc4)n23)CCCCCC5)cc1
inactive: RPMI-8226 leukemia 20.1% | OVCAR-8 ovarian 20.3% | OVCAR-5 ovarian 95.2% | OVCAR-4 ovarian 27.3% | SK-OV-3 ovarian 71.2% | IGROV1 ovarian 77% | OVCAR-3 ovarian 36.4% | HS 578T breast 86.2% | NCI/ADR-RES ovarian 100% | T-47D breast 14% | BT-549 breast 41.1% | MDA-MB-435 melanoma 19.1% | SW-620 colon 55.3% | MCF7 breast 37.6% | HCT-116 colon 29.3% | HCC-2998 colon 46.5% | KM12 colon 34.4%

Cc1cccc2c1O/C(=C\c1ccc([N+](=O)[O-])o1)C2=O
inactive: SK-OV-3 ovarian 45.1% | NCI/ADR-RES ovarian 10.5%
active: RPMI-8226 leukemia -34.7% | OVCAR-8 ovarian -7.67% | OVCAR-5 ovarian -20.8% | OVCAR-4 ovarian -82.4% | IGROV1 ovarian -34.7% | OVCAR-3 ovarian -85.7% | HS 578T breast -23.2% | T-47D breast -26% | BT-549 breast -68.5% | MDA-MB-435 melanoma -53.2% | SW-620 colon -68% | MCF7 breast -39.7% | HCT-116 colon -53.2% | HCC-2998 colon -67.4% | KM12 colon -34.2%

CC(C)(C#N)Nc1ccccc1
inactive: RPMI-8226 leukemia 105% | OVCAR-8 ovarian 105% | OVCAR-5 ovarian 100% | OVCAR-4 ovarian 99.5% | SK-OV-3 ovarian 106% | IGROV1 ovarian 121% | OVCAR-3 ovarian 124% | HS 578T breast 105% | NCI/ADR-RES ovarian 116% | T-47D breast 102% | BT-549 breast 108% | MDA-MB-435 melanoma 96.1% | SW-620 colon 112% | MCF7 breast 93.4% | HCT-116 colon 101% | HCC-2998 colon 119% | KM12 colon 115%

Cc1nc2oc3ccccc3c(=O)c2cc1C(=O)NCc1ccccc1
inactive: RPMI-8226 leukemia 80.4% | OVCAR-8 ovarian 90.4% | OVCAR-5 ovarian 81.8% | OVCAR-4 ovarian 67.9% | SK-OV-3 ovarian 110% | IGROV1 ovarian 102% | OVCAR-3 ovarian 93.3% | HS 578T breast 105% | NCI/ADR-RES ovarian 55.4% | T-47D breast 53.9% | BT-549 breast 88% | MDA-MB-435 melanoma 65.3% | SW-620 colon 72.4% | MCF7 breast 43.8% | HCT-116 colon 59.8% | HCC-2998 colon 37.9% | KM12 colon 31.3%

CCOCC(=O)C(C#N)c1ccc(Cl)c(Cl)c1 (stereo not drawn)
inactive: RPMI-8226 leukemia 88.9% | OVCAR-8 ovarian 101% | OVCAR-5 ovarian 96.6% | OVCAR-4 ovarian 91.3% | SK-OV-3 ovarian 100% | IGROV1 ovarian 101% | OVCAR-3 ovarian 110% | HS 578T breast 100% | NCI/ADR-RES ovarian 115% | T-47D breast 124% | BT-549 breast 104% | MDA-MB-435 melanoma 92.8% | SW-620 colon 102% | MCF7 breast 92.2% | HCT-116 colon 105% | HCC-2998 colon 106% | KM12 colon 107%

CC(=O)CSC(C)=O
inactive: RPMI-8226 leukemia 93.2% | OVCAR-8 ovarian 108% | OVCAR-5 ovarian 106% | OVCAR-4 ovarian 98% | SK-OV-3 ovarian 110% | IGROV1 ovarian 99.2% | OVCAR-3 ovarian 115% | HS 578T breast 101% | NCI/ADR-RES ovarian 111% | T-47D breast 103% | BT-549 breast 105% | MDA-MB-435 melanoma 96.5% | SW-620 colon 101% | MCF7 breast 93% | HCT-116 colon 98% | HCC-2998 colon 110% | KM12 colon 107%

CCN(CC)CCC(=O)Nc1cccc2c1C(=O)c1c(c(O)c3ccccc3c1O)C2=O
inactive: RPMI-8226 leukemia 33.2% | OVCAR-8 ovarian 45.3% | OVCAR-5 ovarian 80.9% | OVCAR-4 ovarian 60.2% | SK-OV-3 ovarian 63.6% | IGROV1 ovarian 36.9% | OVCAR-3 ovarian 64.8% | HS 578T breast 76.6% | NCI/ADR-RES ovarian 46.9% | T-47D breast 41.2% | BT-549 breast 68.8% | MDA-MB-435 melanoma 91.6% | SW-620 colon 43.8% | MCF7 breast 30.3% | HCT-116 colon 44.9% | HCC-2998 colon 80.9% | KM12 colon 56.9%
